PubChem BioAssay (NCI)
This is part of a sample that, as a whole, favours compounds with a hit. Of some 83,000 tested, about 20% had one in any assay.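 For each line, cells grew in 96-well plates with the test compound present at a single concentration for 48 hours.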 The source made the active and inactive calls. Rule for the calls: active = growth percent below 10; inactive = the rest.

What was measured:
Test in all cases: NCI-60 one-dose screen, 48 h (100 = growth as untreated, 0 = no growth, -100 = all killed)
Details in all cases: 10 µM unless noted
[1] = system: SK-MEL-2 melanoma
[2] = system: EKVX NSCLC
[3] = system: SN12C renal
[4] = system: UO-31 renal
[5] = system: TK-10 renal
[6] = system: ACHN renal
[7] = system: CAKI-1 renal
[8] = system: A498 renal
[9] = system: CCRF-CEM leukemia
[10] = system: MOLT-4 leukemia
[11] = system: SR leukemia
[12] = system: RPMI-8226 leukemia
[13] = system: OVCAR-8 ovarian
[14] = system: OVCAR-4 ovarian
[15] = system: SK-OV-3 ovarian
[16] = system: IGROV1 ovarian
[17] = system: OVCAR-3 ovarian
[18] = system: HS 578T breast
[19] = system: NCI/ADR-RES ovarian
[20] = system: OVCAR-5 ovarian

Measured: growth

C#CCOc1cccc(/C(N)=N/C(N)=N/c2nc3ccccc3s2)c1
inactive: [1] 103% | [2] 73.8% | [3] 66% | [4] 91.8% | [5] 148% | [6] 81.4% | [7] 73.5% | [8] 122% | [9] 76.5% | [10] 71.8% | [11] 34.5% | [12] 83.2% | [13] 67.9% | [14] 102% | [15] 133% | [16] 65.7% | [17] 104% | [18] 108% | [19] 59.1%

Cc1ccc(/C(N)=N/C(N)=N/c2nc3ccccc3s2)cc1
inactive: [1] 114% | [2] 67.7% | [3] 60.2% | [4] 87% | [5] 136% | [6] 66.8% | [7] 76.8% | [8] 121% | [9] 78.9% | [10] 75.9% | [11] 21.1% | [12] 78.3% | [13] 78.8% | [14] 105% | [15] 134% | [16] 67.3% | [17] 106% | [18] 112% | [19] 31.1%

CCN(CC)CCOc1ccc(C(=C(C)c2ccc(OC)cc2)c2ccc(OCCN(CC)CC)cc2)cc1
active: [1] -36.7% | [4] -75.1% | [6] -34.1% | [7] -18.2% | [8] -29% | [9] -10.8% | [10] 1.17% | [11] -37.3% | [12] -43.7% | [13] 10% | [16] 0.0725% | [17] -4.04% | [18] -21.8%
inactive: [2] 39.1% | [3] 34.6% | [5] 18.8% | [20] 18.8% | [19] 25.3%

Brc1cccc(-c2cc(-c3ccc4c(c3)OC=CO4)[nH]n2)c1
inactive: [1] 58.7% | [2] 56.7% | [3] 59.3% | [4] 50.4% | [5] 108% | [6] 43.7% | [7] 29.9% | [8] 42.6% | [9] 22% | [10] 29.2% | [11] 27.6% | [12] 22.5% | [13] 42.3% | [20] 71.5% | [15] 67.9% | [16] 41.3% | [18] 58.8% | [19] 15.3%

O=C(/C=C/c1cccc(F)c1)c1cccc(OCCCOc2cccc(C(=O)/C=C/c3cccc(F)c3)c2)c1
active: [11] 6.17% | [12] -15.7%
inactive: [1] 97.3% | [2] 47.2% | [3] 82% | [4] 37.6% | [5] 114% | [6] 89.4% | [7] 90.4% | [8] 90.8% | [9] 36.8% | [10] 56.3% | [13] 67.6% | [14] 75.3% | [15] 124% | [16] 36.9% | [17] 74.9% | [18] 93.8% | [19] 90.1%

CN1CCN(c2ccc(Nc3nc(NCCNS(=O)(=O)c4ccccc4)c4sccc4n3)cc2)CC1
inactive: [1] 98.6% | [2] 95.2% | [3] 95% | [4] 81.2% | [5] 142% | [6] 101% | [7] 76.4% | [8] 101% | [9] 105% | [10] 95.3% | [11] 117% | [12] 102% | [13] 106% | [20] 102% | [15] 107% | [16] 95.9% | [18] 88.1% | [19] 101%

C#CCOc1ccccc1/C=N/Nc1nc(-c2ccc(Cl)cc2)cs1
inactive: [1] 102% | [2] 77.5% | [3] 93.8% | [4] 75.9% | [5] 145% | [6] 95.3% | [7] 92% | [8] 81.4% | [9] 96.6% | [10] 90.8% | [11] 101% | [12] 91.5% | [13] 98.1% | [14] 87.8% | [15] 93.9% | [16] 77.8% | [17] 98.8% | [18] 99.6% | [19] 94.2%

CCCCSC1=C(Cl)CN(c2ccc(Cl)cc2)C1=O
inactive: [1] 103% | [2] 101% | [3] 104% | [4] 91.1% | [5] 140% | [6] 104% | [7] 93.9% | [8] 101% | [9] 89.9% | [10] 86.2% | [11] 34.3% | [12] 31.7% | [13] 99.1% | [20] 104% | [15] 110% | [16] 109% | [18] 107% | [19] 103%

Cc1ccc(C(=O)CSc2nc3ccccc3c(=O)n2C)cc1
inactive: [1] 95.7% | [2] 71.5% | [3] 94.2% | [4] 56.6% | [5] 134% | [6] 83.7% | [7] 72.7% | [8] 99.8% | [9] 83.6% | [10] 88% | [11] 81.5% | [12] 63.8% | [13] 94.4% | [14] 52.4% | [15] 87.4% | [16] 71.1% | [17] 94.2% | [18] 94.6% | [19] 90%

COc1ccccc1/C=C1\Oc2ccc(O)c(O)c2C1=O
inactive: [1] 102% | [2] 78.5% | [3] 94.5% | [4] 82.1% | [5] 100% | [6] 101% | [7] 78.4% | [8] 85.1% | [9] 75.5% | [10] 85% | [11] 99.6% | [12] 93.5% | [13] 94.1% | [14] 84% | [15] 105% | [16] 98.7% | [17] 102% | [18] 87.9% | [19] 98.5%

O=C(CCl)Nc1ccc(NC(=O)c2cc(Cl)ccc2O)c(Cl)c1
active: [9] 9.8% | [16] -45.3%
inactive: [1] 92% | [2] 95.9% | [3] 68.4% | [4] 54.7% | [5] 129% | [6] 85.8% | [7] 59.2% | [8] 100% | [10] 25.7% | [11] 21.3% | [12] 49.8% | [13] 48.6% | [14] 83% | [15] 90.9% | [18] 86.9% | [19] 56.7%

COc1cc(-c2nc(-c3ccccc3)[nH]c2-c2ccnc(NCCCNS(=O)(=O)c3cccc(F)c3)n2)ccc1F
active: [16] -69.7%
inactive: [1] 105% | [2] 80.8% | [3] 93.8% | [4] 89.2% | [5] 137% | [6] 88.7% | [7] 106% | [8] 68.9% | [9] 66% | [10] 54.4% | [11] 77.1% | [12] 62.4% | [13] 86% | [14] 104% | [15] 136% | [17] 109% | [18] 103% | [19] 92.1%

O=C1C(SCc2ccccc2)=C(Cl)CN1c1ccccc1
active: [4] -90.8%
inactive: [1] 110% | [2] 97.9% | [3] 95.7% | [5] 136% | [6] 94.7% | [7] 80.9% | [8] 94.3% | [9] 86.1% | [10] 84.3% | [11] 18.5% | [12] 83.9% | [13] 101% | [14] 103% | [15] 126% | [16] 103% | [18] 104% | [19] 102%

O=C(Nc1ccc(N2CCOCC2)cc1)Nc1ccc2c(ccn2C(=O)c2cccc(F)c2)c1
inactive: [1] 77.2% | [2] 73.9% | [3] 74.2% | [4] 102% | [5] 86.9% | [6] 61.8% | [7] 42.3% | [8] 87.7% | [9] 82.4% | [10] 83.6% | [11] 71.8% | [12] 58.5% | [13] 58.3% | [14] 82.6% | [15] 111% | [16] 81% | [17] 82.7% | [18] 21.7% | [19] 74.2%

CCCCCN1C(=O)/C(=c2\sc3n(c2=O)C2C(NN=3)N(CC)C(=O)N2CC)c2cccc(C)c21 (centres undefined)
inactive: [1] 97.1% | [2] 56.2% | [3] 74.3% | [4] 62.7% | [5] 96.5% | [6] 43.9% | [7] 41.3% | [8] 12% | [9] 30.6% | [10] 53.1% | [11] 13.6% | [12] 39.1% | [13] 73.3% | [14] 52.1% | [15] 89.3% | [16] 44.8% | [17] 32.9% | [18] 34.3% | [19] 30.7%
